Holding throughout (experiment): PBM binding z-score (relative to random genomic background probes); higher = stronger binding; sequences stand for … in GC…GCGATTGACAGCGTAGAATGAAGG
For experiment [1], the system named is RARb homodimer (NR concentration 270 nM). The method in brief: (§1)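 On custom Agilent 4×180K arrays, double-stranded probes with 34-nt variable regions carried direct-repeat seeds, single-nucleotide variants, half-site ablations or random human genomic background. Ligand-free nuclear receptor dimers were applied for 1 h, and binding was read with antibodies against each partner (one per run). Binding z-scores come from regression-normalized fluorescence, with the random background probes as reference.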

Experiment [2] relates to RARg:RXRa (NR concentration 270 nM, RXRa partner concentration 90 nM). The method in brief:
as §1

Experiment [3] has as its system RARg homodimer (NR concentration 270 nM). The method in brief:
as §1

The subject of experiment [4] is RXRa DBDmut IVT, anti-RXR (DBD mutation: RXRa K156A/R161A, NR concentration 90 nM). The method in brief:
as §1

The subject of experiment [5] is RXRa homodimer (NR concentration 180 nM). The method in brief:
as §1

Experiment [6] deals with THRa:RXRa (NR concentration 90 nM, RXRa partner concentration 90 nM). The method in brief: as §1
Experiment [7] has as its system THRa homodimer (NR concentration 90 nM). The method in brief: as §1
The test system of experiment [8] is VDR homodimer (NR concentration 270 nM). The method in brief:
as §1

Turning to TCGAGTAGGTTAGTCGGGGCCTTCAGCCAACATA, the PBM binding z-score is -0.149 in experiment [1]; -0.47 in experiment [2]; -0.571 in experiment [3]; 0.14 in experiment [4]; -0.278 in experiment [5]; 1.57 in experiment [6]. Besides, the PBM binding z-score in experiment [7] was -0.433; in experiment [8], -0.455.

Take CCTAGTTGGTCAGGATGTCACACACCGGATATGA: the PBM binding z-score worked out at 1.17 in experiment [1]; 0.74 in experiment [2]; 1.1 in experiment [3]; 0.164 in experiment [4]; 0.209 in experiment [5]; 0.0669 in experiment [6]. For the same sequence, the figures for the PBM binding z-score in experiment [7] and in experiment [8] were 0.525 and 0.443, respectively.

With CCTAGTTGGTCAAGGTCACACTCGCTATAGGTAC, the PBM binding z-score in experiment [1] turned out to be 4.05; in experiment [2], 4.19; in experiment [3], 4.5; in experiment [4] it was 2.44; in experiment [5], 3.96; in experiment [6] it was 3.92. The PBM binding z-score in experiment [7] was determined as 4.03; in experiment [8] it was 3.42.

For AGAATGAGGTTCTTAAGATCAGGGAATTGCGGTC, the PBM binding z-score in experiment [1] is -0.377; in experiment [2] it was -0.106; in experiment [3], -0.186; in experiment [4], 0.301; in experiment [5] it was -0.00148; in experiment [6] it was 0.365. Besides, the PBM binding z-score in experiment [7] is 0.000852; in experiment [8], -0.0897.

GTATCAAGGTGAATAGGTCGTTGATGAGTAGGCG: the PBM binding z-score in experiment [1] is 1.83; in experiment [2] it was 2.77; in experiment [3] it was 1.78; in experiment [4], 0.056; in experiment [5], 1.81; in experiment [6] it was 2.29. Moreover, the PBM binding z-score in experiment [7] turned out to be 0.898; in experiment [8], 0.555.

Regarding AACTCTAGGTAAAAGTTCAGTGAATCCCGAGGAT, the PBM binding z-score in experiment [1] worked out at 2.27; in experiment [2] it was 1.77; in experiment [3], 1.69; in experiment [4], 0.858; in experiment [5], 1.76; in experiment [6], 1.22. The PBM binding z-score in experiment [7] stood at 0.014; in experiment [8], 1.4.

TCTTGTAGATCAAGGAGGTTAAGAAAGCCTGAGT: the PBM binding z-score is 0.594 in experiment [1]; 0.234 in experiment [2]; -0.0688 in experiment [3]; 0.581 in experiment [4]; 0.685 in experiment [5]; 0.835 in experiment [6]. Further, the PBM binding z-score in experiment [7] is -0.069; in experiment [8], 0.29.

Consider TGAATGAGGTTAAAGAGCAGGGAACGTGGCGTCG, for which the PBM binding z-score in experiment [1] came to 0.754; in experiment [2], 2.13; in experiment [3], 1.34; in experiment [4], 1.01; in experiment [5] it was 3.19; in experiment [6], 2.39. Further, the PBM binding z-score in experiment [7] worked out at 0.467; in experiment [8], 0.665.

TCATATAGGTAAACAGTTGAAAGTCCGTAAGTTA: the PBM binding z-score in experiment [1] was found to be 0.802; in experiment [2], 0.44; in experiment [3] it was 0.23; in experiment [4] it was 1.9; in experiment [5], 0.856; in experiment [6], 0.535. For the same sequence, the PBM binding z-score stood at 0.428 in experiment [7] and 0.845 in experiment [8].

TATACAGGGTCAAAGGCCAGAGAACGAATGTCGA: the PBM binding z-score in experiment [1] is 3.31; in experiment [2] it was 5.7; in experiment [3] it was 5.34; in experiment [4] it was 2.75; in experiment [5], 7.14; in experiment [6], 3.4. The PBM binding z-score in experiment [7] is 0.635; in experiment [8], 2.34.

For AGTCAAAGTCCAGGACGAGGTAACGTAAAGCACG, the PBM binding z-score in experiment [1] was 0.381; in experiment [2], 0.451; in experiment [3] it was 0.688; in experiment [4], -0.0759; in experiment [5] it was 0.28; in experiment [6], 1.89. Besides, the PBM binding z-score was 1.14 in experiment [7] and -0.089 in experiment [8].

As for ATACCAAGGTGTTCGTGAGGTCGTTGATACTAAC, the PBM binding z-score in experiment [1] is 1.53; in experiment [2], 0.824; in experiment [3], 0.278; in experiment [4] it was 0.712; in experiment [5], 0.997; in experiment [6], 2.96. Further, the results for the PBM binding z-score in experiment [7] and in experiment [8] were 2.38 and 2.98, respectively.

In the case of ATCCCAAGGTGATCGTGAGGTCGTTGATACTAAC, the PBM binding z-score in experiment [1] is 1.61; in experiment [2] it was 1.97; in experiment [3], 0.447; in experiment [4] it was 0.515; in experiment [5] it was 1.21; in experiment [6] it was 3.42. Besides, the PBM binding z-score in experiment [7] was determined as 2.59; in experiment [8], 2.9.

Regarding CAAACTAGGTCAAGAGGTCAATGTCCGCTTCCCG, the PBM binding z-score in experiment [1] amounted to 5.98; in experiment [2] it was 7.68; in experiment [3] it was 7.46; in experiment [4], 2.81; in experiment [5], 7.85; in experiment [6] it was 4.21. Further, the PBM binding z-score in experiment [7] worked out at 2.55; in experiment [8] it was 4.02.
